Hits are enriched below; roughly 7% of the tested compounds scored in any of these assays.
JMJD2A Tudor inh – qHTS Assay for Inhibitors of JMJD2A-Tudor Domain. 390,000 tested, 4.4% active. Lysine-specific demethylase 4A (Homo sapiens), O75164. AID 504339, 2011. AlphaScreen JMJD2A-Tudor / H3K4me3 peptide binding. Potency, µM (doses to about 114 µM), for the others: at the highest dose activity change, negative = inhibition, usual class: inhibitors; also: potency is read from the fitted curve at half-maximal effect; % is scaled to controls: 0 for no effect and ±100 for the full control effect; nearly all actives have a fitted effect of over 50% in size
GCN5L2 inh – qHTS Assay for Inhibitors of GCN5L2; GCN5L2 HAT assay, ThioGlo1 CoA-SH fluorescence; Potency, µM (highest dose often 58.9 µM), inactives show at the top dose activity change, negative = inhibition, actives largely listed as inhibitors; AID 504327, 2011; 390,000 tested, 0.21% active; also: potency is read from the fitted curve at half-maximal effect; % is scaled to controls: 0 for no effect and ±100 for the full control effect
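Titration-based screen in which CoA formation is detected via maleimide probe ThioGlo1 (50uM) turning fluorescent on thiol reaction; substrates H3(1-25) 75uM and acetyl-CoA 70uM, GCN5L2 20nM, 20 min incubation at room temperature.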
PI5P4K alpha inh – qHTS for Inhibitors of phosphatidylinositol 5-phosphate 4-kinase (PI5P4K); Phosphatidylinositol 5-phosphate 4-kinase type-2 alpha (Homo sapiens), P48426; PI5P4Kalpha enzyme, ADP-Glo luminescence, 60 min; hits give low values; AID 652105, 2013; 330,000 tested, 1.2% active; max response, %; active = max response of -50% or lower; inconclusive = between -30% and -50%; inactive = -30% or higher; also: value at the top dose of about 77 µM; % is scaled to controls: 0 for no effect and ±100 for the full control effect
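ADP-Glo luminescence end-point after a 60 min room-temperature kinase reaction. PI5P4Kalpha and substrate in HEPES pH 7.4 buffer with EGTA, 0.1% CHAPS and 5% DMSO; ATP at 5 microM final.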
HP1b chromo inh – HTS for Inhibitors of HP1-beta Chromodomain Interactions with Methylated Histone Tails; AlphaScreen HP1-beta / biotin-H3K9me3 peptide binding; Potency, µM (doses to about 114 µM), without a hit: top-dose activity change, negative = inhibition, hits mostly inhibitors; Chromobox protein homolog 1 (Homo sapiens), P83916; 390,000 tested, 0.56% active; also: potency is read from the fitted curve at half-maximal effect; nearly all actives have a fitted effect of over 70% in size
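HP1-beta protein (50 nM final) preincubated 30 min at room temperature with biotinylated H3(1-18)K9me3 peptide (50 nM) in PBS pH 7.4, 0.01% Tween-20, then compound added for 30 min. AlphaScreen streptavidin donor/nickel chelate acceptor beads (10 ug/mL final), 30 min dark, luminescence read.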
BAZ2B inh – qHTS Assay for Inhibitors of BAZ2B. Bromodomain adjacent to zinc finger domain protein 2B (Homo sapiens), Q9UIF8. AlphaScreen BAZ2B-H3K14Ac peptide displacement. Potency, µM (highest dose often 114 µM), for inactives: at the highest dose activity change, negative = inhibition, actives largely listed as inhibitors. 360,000 tested, 4.4% active. AID 504333, 2011; also: potency is read from the fitted curve at half-maximal effect; % is scaled to controls: 0 for no effect and ±100 for the full control effect; nearly all actives have a fitted effect of over 60% in size
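Inhibition is scored as reduced AlphaScreen emission. The BAZ2B/b-H3(5-23)K14Ac complex (50 nM each) in PBS pH 7.4, 0.01% Tween-20 meets compound (up to 110 uM) for 30 min at RT before bead addition.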
PLK1 PBD inh – qHTS for Inhibitors of PLK1-PDB (polo-like kinase 1 - polo-box domain): Primary Screen; 360,000 tested, 2.8% active; AID 720504, 2013; Serine/threonine-protein kinase PLK1 (Homo sapiens), P53350; Potency, µM, without a hit: max response, negative = inhibition, most hits filed as inhibitors; Plk1 PBD binding of FITC phosphopeptide, fluorescence polarization; also: potency is read from the fitted curve at half-maximal effect; series mostly up to about 57 µM; % is scaled to controls: 0 for no effect and ±100 for the full control effect; nearly all actives have a fitted effect of over 65% in size
Active calls of the source: *; ! = not confirmed by another sample; [ ] = dose if it differs, or a comment. Unless noted, calls follow the shape of the dose curve; as a rule, active = well fitted curve in the direction sought with a large enough effect; inconclusive = small, poorly fitted or top-dose-only effect, or another doubt; inactive = no such curve, though single readings can be large; an effect the other way counts as inactive or inconclusive.

Results for CC1CCN(c2ccc(NC(=O)C3CCCN3S(=O)(=O)c3ccc(F)cc3)cc2)CC1 (stereo not drawn) ?
JMJD2A Tudor inh: 40µM*; GCN5L2 inh: -10%; PI5P4K alpha inh: -4; HP1b chromo inh: inconclusive; BAZ2B inh: 45µM*; PLK1 PBD inh: -14%

What do the screens show for `COc1cc(OC)c(/C=N/NC(N)=S)cc1Br`?
JMJD2A Tudor inh: -5%; GCN5L2 inh: 0%; PI5P4K alpha inh: 3; HP1b chromo inh: 31%; BAZ2B inh: -1%; PLK1 PBD inh: -2%

Results for Cc1ccc(F)cc1C(=O)N1CCCCC1c1cc(C(=O)NCc2ccccc2)no1 (stereo not drawn) ?
PI5P4K alpha inh: -1; PLK1 PBD inh: 0%

How did CCOc1ccccc1N(CC(=O)Nc1ccccc1C(=O)N1CCOCC1)S(C)(=O)=O do in these assays?
JMJD2A Tudor inh: -7%; GCN5L2 inh: 2%; PI5P4K alpha inh: -19; HP1b chromo inh: 15%; BAZ2B inh: -14%; PLK1 PBD inh: -8%

What do the screens show for `COc1ccc(C(C)=O)cc1CN1CCCCC1`?
JMJD2A Tudor inh: -3%; GCN5L2 inh: -6%; PI5P4K alpha inh: 0; HP1b chromo inh: 26%; BAZ2B inh: 39%; PLK1 PBD inh: 3%

What do the screens show for `Nc1ccccc1SCC(=O)Nc1nccs1`?
JMJD2A Tudor inh: 4%[57.1 µM]; GCN5L2 inh: -18%; PI5P4K alpha inh: 0; HP1b chromo inh: 34%; BAZ2B inh: -2%; PLK1 PBD inh: -15%

How did C[C@@H]1CN([C@@H](C)CO)C(=O)CCCn2nncc2CO[C@H]1CN(C)Cc1ccccc1C(F)(F)F do in these assays?
PI5P4K alpha inh: -3; PLK1 PBD inh: -5%

What do the screens show for `Cn1c(=O)[nH]c(=O)c2c1nc(SCCO)n2Cc1ccccc1Cl`?
JMJD2A Tudor inh: inconclusive; GCN5L2 inh: -18%; PI5P4K alpha inh: -2; HP1b chromo inh: -10%; BAZ2B inh: -2%; PLK1 PBD inh: 24µM*

Results for Nc1ccc(-c2nc3nc(N)nc(N)c3nc2-c2ccc(N)cc2)cc1 ?
JMJD2A Tudor inh: -16%; GCN5L2 inh: -5%; PI5P4K alpha inh: -51*; HP1b chromo inh: 8%; BAZ2B inh: -15%; PLK1 PBD inh: -13%

Results for COc1ccc(CCCc2nnc(SCC(=O)Nc3ccc(OC)cc3)o2)cc1 ?
JMJD2A Tudor inh: 28µM*!; GCN5L2 inh: -16%; PI5P4K alpha inh: -6; HP1b chromo inh: -5%; BAZ2B inh: 3%; PLK1 PBD inh: 1%

What do the screens show for `O=S(=O)(c1ccc(Cl)cc1)N1CCN(Cc2ccc(O)c3ncccc23)CC1`?
JMJD2A Tudor inh: 56µM*; GCN5L2 inh: -1%; PI5P4K alpha inh: -3; HP1b chromo inh: 26%; BAZ2B inh: 32µM*; PLK1 PBD inh: -11%

Results for COc1cc(/C=C2\C(=N)N3N=C(C)SC3=NC2=O)cc(Cl)c1OCCOc1ccc(NC(C)=O)cc1 ?
JMJD2A Tudor inh: -6%; GCN5L2 inh: -9%; PI5P4K alpha inh: -26; HP1b chromo inh: 14%; BAZ2B inh: 79µM*; PLK1 PBD inh: -29%

What do the screens show for `CCN(C(=O)COC(=O)CSc1ccc([N+](=O)[O-])cc1)C1CCS(=O)(=O)C1` (stereo not drawn)?
JMJD2A Tudor inh: 35µM*; GCN5L2 inh: -16%; PI5P4K alpha inh: -26; HP1b chromo inh: 50µM*; BAZ2B inh: -5%; PLK1 PBD inh: 7.5µM*

How did N#CCCn1cc(C=O)c(-c2cccs2)n1 do in these assays?
JMJD2A Tudor inh: inconclusive; GCN5L2 inh: 2%; PI5P4K alpha inh: inconclusive; HP1b chromo inh: -11%; BAZ2B inh: -4%; PLK1 PBD inh: 27µM*

Results for O=[N+]([O-])C(=C1NCCN1)C(Cl)=C(Cl)Cl ?
JMJD2A Tudor inh: 11%; GCN5L2 inh: 2%; PI5P4K alpha inh: 3; HP1b chromo inh: 44%; BAZ2B inh: -11%; PLK1 PBD inh: 0%

Assay outcomes as filed in PubChem.
